This note sets out measurements from PubChem BioAssay (NCATS).

Structures are written as SMILES. Records with an inconclusive call do not appear. Values without a mark were called inactive. Active and inactive are the calls of the source. Calls come from the whole dose curve; as a rule, active = well fitted curve in the direction sought with a large enough effect; inconclusive = small, poorly fitted or top-dose-only effect, or another doubt; inactive = no such curve, though single readings can be large; an effect the other way counts as inactive or inconclusive. Peptide text beside a SMILES is read from it.

Assay [1] has as its target Cellular tumor antigen p53 (Homo sapiens) (UniProt P04637). The assay is described as follows: Primary qHTS for small molecule compounds that upregulate eGFP-tagged delta133p53alpha (in N-terminal) cells. (AID 2060322).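 For activation: series mostly up to about 56 µM; 0% = DMSO vehicle and 100% = reference activator.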 Note: nearly all actives have a fitted effect of over 75% in size. Note: potency is the fitted concentration of half-maximal effect. As to conditions: NCI-H358 eGFP-delta133p53alpha fluorescence, 24 h; activation: hits give high values. The procedure, abridged: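 NCI-H358 cells pre-induced 24 h with 10 ng/ml doxycycline to express N-terminal eGFP-delta133p53alpha, then dosed 24 h at 37C without doxycycline; fixed, Hoechst-stained, GFP intensity by laser scanning cytometry, normalized to DMSO (0%) and 57.5 uM 5-azacytidine (100%).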
For orientation: Quantitative high-throughput screening tests each substance at several concentrations.

Assay [2] concerns the target Aldehyde dehydrogenase, mitochondrial (Homo sapiens) (UniProt P05091). The assay is described as follows: qHTS for Inhibitors of the Aldehyde Dehydrogenase Family (ALDH2) Primary screen (AID 2061308).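 Note: plate controls were vehicle for no effect and reference inhibitor for full effect; nearly all actives have a fitted effect of over 55% in size.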
Assay [3] addresses Retinaldehyde dehydrogenase 3 (Homo sapiens) (UniProt P47895). The assay is described as follows: qHTS for Inhibitors of the Aldehyde Dehydrogenase Family (ALDH1A3) Primary screen (AID 2061315).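 Note: plate controls were DMSO vehicle for no effect and reference inhibitor for full effect.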

Cellular tumor antigen p53 (Homo sapiens), sequence (P04637 whole entry, looked up): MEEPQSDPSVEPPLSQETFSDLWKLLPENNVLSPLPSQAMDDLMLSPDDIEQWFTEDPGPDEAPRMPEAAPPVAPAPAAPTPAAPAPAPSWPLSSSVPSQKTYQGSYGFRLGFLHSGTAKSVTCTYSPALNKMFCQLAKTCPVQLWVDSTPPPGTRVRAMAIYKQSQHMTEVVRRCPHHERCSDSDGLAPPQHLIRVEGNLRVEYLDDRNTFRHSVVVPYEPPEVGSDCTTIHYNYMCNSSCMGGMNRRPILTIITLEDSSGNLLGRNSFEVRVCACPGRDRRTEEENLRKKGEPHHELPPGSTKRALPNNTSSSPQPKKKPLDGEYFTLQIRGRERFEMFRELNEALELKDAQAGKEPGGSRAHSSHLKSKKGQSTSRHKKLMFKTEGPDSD

As for `O=C(c1ccccn1)N(Cc1cccs1)C1(C(=O)NC2CCCCC2)CCCCC1`, the activation in assay [1] is -1.67%. The Potency result in assay [2] and in assay [3] was “inactive” in each case.

Take `COc1ccc2c(c1)C[C@H](C(=O)Nc1ccc(-c3cn[nH]c3)cc1OCCN(C)C)CO2`: in assay [1], the activation is -0.893%. Moreover, the Potency entry in assay [2] and in assay [3] was “inactive” each time.

For the compound `COC(=O)[C@@H](NC(=O)[C@H](CC(C)C)NC(=O)N(Cc1ccccc1)C[C@@H](O)[C@H](Cc1ccccc1)NC(=O)OC(C)(C)C)C(C)C`, the activation in assay [1] was 19.7%. The values for the activity change, negative = inhibition in assay [2] and in assay [3] were -10% [at 11.2 µM] and 16.3% [at 11.2 µM], respectively.

Turning to `O=C(NCCN1CCCC1)c1cc(-c2ccc(CN3CCOCC3)cc2)nc2ccc(F)cc12`, the activation in assay [1] is 3.67%. The Potency result in assay [2] and in assay [3] was “inactive” throughout.

As for `O=C(OCC1=CC(O)C2C=CO[C@@H](O[C@@H]3O[C@H](CO)[C@@H](O)[C@H](O)[C@H]3O)C12)c1ccccc1` (stereo partly drawn), the activation in assay [1] was -17.6%. The Potency entry in assay [2] and in assay [3] was “inactive” in each case.

On to `CC1(C)CCC[C@]2(C)C1CC=C(CO)[C@H]2CC/C(=C/CO)CO` (stereo partly drawn), for which, in assay [1], the activation is -15.3%. Also, the Potency entry in assay [2] and in assay [3] was “inactive” each time.

In the case of `CC1(C)OC(=O)C=C[C@@]2(C)C1CC(=O)[C@]1(C)C2CC[C@@]2(C)[C@H](c3ccoc3)OC(=O)[C@H]3O[C@]321` (stereo partly drawn), the activation in assay [1] is -19.1%. Also, the Potency entry in assay [2] and in assay [3] was “inactive” throughout.

For the compound `COc1cccc(Cn2ncc3c4sc(S(C)=O)cc4n(C)c3c2=O)c1` (stereo not drawn), in assay [1], the activation is 7.67%. For the same compound, the Potency result in assay [2] and in assay [3] was “inactive” throughout.

As to `CC(=O)O[C@@H]1[C@H](O[C@@H]2O[C@H](CO)[C@@H](O)[C@H](O)[C@H]2O)[C@@H](O[C@@H]2O[C@@H](C)[C@H](O)[C@@H](O[C@@H]3O[C@H](CO)[C@@H](O)[C@H](O)[C@H]3O)[C@H]2O)[C@H](OC(=O)[C@]23CCC(C)(C)C[C@H]2C2=CCC4[C@@]5(C)C[C@H](O)[C@H](O[C@@H]6O[C@H](C(=O)O)[C@@H](O)[C@H](O)[C@H]6O)[C@@](C)(C(=O)O)C5CC[C@@]4(C)[C@]2(C)CC3)O[C@@H]1C` (stereo partly drawn), in assay [1], the activation is 2.29%. Besides, the activity change, negative = inhibition was 6.2% [at 11.2 µM] in assay [2] and -6.53% [at 11.2 µM] in assay [3].

On to `C=C(C)[C@H]1C[C@@H](O)C(=C)CC[C@@H](O)C(=C)[C@@H](O)C1`, for which the activation in assay [1] was -8.04%. In addition, the Potency entry in assay [2] and in assay [3] was “inactive” throughout.

Consider `C[C@@H]1C(=O)O[C@H]2[C@H]1CC[C@@]1(C)C(=O)C=C[C@](C)(O)[C@H]21`, for which the activation in assay [1] is 1.79%. Also, the Potency entry in assay [2] and in assay [3] was “inactive” throughout.

Regarding `NC(N)=NC(=O)c1cnn(-c2cccc3ncccc23)c1C1CC1`, the activation in assay [1] was 25%. Moreover, the Potency result in assay [2] and in assay [3] was “inactive” in each case.

Consider `CC(C)(C)OC(=O)c1ncn2c1C(C)(C)Nc1ccccc1-2`, for which, in assay [1], the activation is -12.5%. Also, the Potency result in assay [2] and in assay [3] was “inactive” each time.

Take `O=C(NC1CCC1)c1ccc(C#Cc2cccc(F)c2)nc1`: in assay [1], the activation is 21.4%. For the same compound, the Potency entry in assay [2] and in assay [3] was “inactive” each time.

`CC(=O)OC1C(=O)C2C3OCC4=C3[C@@](C)(CC[C@@H]4O)CC[C@]2(C)[C@H]1C(C)C` (stereo partly drawn): the activation in assay [1] was -14.5%. The Potency result in assay [2] and in assay [3] was “inactive” each time.

Regarding `CC1(CO)CCCC2(C)C1C(OC(=O)c1ccccc1)C=C1C(=O)OCC12O` (stereo not drawn), in assay [1], the Potency was 20.9 µM (active). Further, the Potency result in assay [2] and in assay [3] was “inactive” each time.

In the case of `O=C(O)CCc1c(C(=O)O)[nH]c2cc(Cl)cc(Cl)c12`, the activation in assay [1] was 3%. Moreover, the Potency result in assay [2] and in assay [3] was “inactive” in each case.

As to `C/C=C/C[C@@H](C)[C@@H](O)[C@H]1C(=O)N[C@@H](CC)C(=O)N(C)CC(=O)N(C)[C@@H](CC(C)C)C(=O)N[C@@H](C(C)C)C(=O)N(C)[C@@H](CC(C)C)C(=O)N[C@@H](C)C(=O)N[C@H](C)C(=O)N(C)[C@@H](CC(C)C)C(=O)N(C)[C@@H](CC(C)C)C(=O)N(C)[C@H](C(C)C)C(=O)N1C`, the activation in assay [1] is 11.5%. The Potency entry in assay [2] and in assay [3] was “inactive” each time.

In the case of `C=C1[C@H]2CC[C@]3(O)[C@@](CC[C@@H]4[C@](C)(C(=O)O)CCC[C@]43C)(C2)[C@H]1OC(=O)/C(C)=C\C`, the activation in assay [1] was 15.2%. Moreover, the Potency result in assay [2] and in assay [3] was “inactive” each time.

On to `CC1(C)CC[C@]2(C(=O)O[C@@H]3O[C@H](CO[C@@H]4O[C@H](CO)[C@@H](O)[C@H](O)[C@H]4O)[C@@H](O)[C@H](O[C@@H]4O[C@H](CO)[C@@H](O)[C@H](O)[C@H]4O)[C@H]3O)[C@H](O)C[C@]3(C)C(=CCC4[C@@]5(C)CC[C@H](O[C@@H]6OC[C@@H](O)[C@H](O)[C@H]6O)[C@@](C)(C(=O)O)C5CC[C@]43C)[C@@H]2C1` (stereo partly drawn), for which, in assay [1], the activation is 7.63%. In addition, the Potency entry in assay [2] and in assay [3] was “inactive” in each case.

With `CC(C)C1NC(=O)CNC(=O)C2CCCN2C(=O)C(Cc2c[nH]c3ccccc23)NC(=O)CNC(=O)C(Cc2ccc(O)cc2)NC(=O)CNC1=O` (stereo not drawn) (cyclo(GVGYGWP); configuration not given here), in assay [1], the activation is -6.25%. In addition, the Potency entry in assay [2] and in assay [3] was “inactive” in each case.
